Sampled rows, rich in hits. Any-hit rate of the full collection: about 4.7%.
HSF1 activator: increases HSF-1 driven luciferase reporter signal. NIH3T3-HGL HSF-1 luciferase reporter, MG132, 8 h; 100% = twice DMSO control signal. activation, % at 9 µM. hit rate 1.7% among 300,000;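 active = mean replicate activation of at least 50% with a set share of replicates each reaching 50%; inconclusive = only one of those two conditions met; inactive = mean below 50% and too few replicates reaching it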;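 also: 0% = median of the neutral control wells and 100% = twice that signal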
TWEAK-Fn14 inh: blocks TWEAK-Fn14 interaction in a reporter cell assay. inhibition, % at 10 µM. AID 1159606. TWEAK-stimulated Fn14 reporter cells, luciferase luminescence, 8 h. hit rate 2% among 360,000; in the data active = inhibition above about 50%
TROY NFkB inh: inhibitors of TROY-dependent NF-kB signaling. hit rate 0.98% among 360,000. inhibition, % at 10 µM. Q293 LMP1-TROYcd NF-kB luciferase reporter, 4 h;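 active = compounds whose plate-normalised and pattern-corrected inhibition of the luciferase reporter signal at the single screening dose is 50% or more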
EBV LMP1 NFkB: Epstein-Barr LMP1 NF-kappaB reporter inhibition | LMP1-induced NF-kappaB luciferase reporter cells, luminescence | inhibition, % at 12.5 µM | hit rate 0.69% among 350,000 | AID 504558; in the data active = inhibition above about 41%; inconclusive = no clear call, values can overlap the other calls;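 also: 0% = neutral control wells and 100% = reference inhibitor control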
HSF1 inhib: HSF1 inhibition; NIH3T3-HGL HSE-luciferase, MG132-induced, luminescence 8 h; active compounds read low; activity change, negative = inhibition, % at 7.5 µM (by protocol); hit rate 0.77% among 300,000;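 active = more than half of replicate wells show activity change below -50%, luminescence cut by over half; inconclusive = some wells, but at most half, below -50%; inactive = no replicate well below -50%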;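 also: luciferase reports HSF-1 transcriptional activity via heat shock element; 0% = median of DMSO wells and -100% = zero luminescence signal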
HSP90 refold inh: blocks HSP90-mediated luciferase refolding in reticulocyte lysate; Rabbit reticulocyte lysate, luciferase refolding luminescence, 3 h; inhibition, % at 5.6 µM; hit rate 0.91% among 290,000;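 active = inhibition above the screen-wide mean plus 3 SD, computed separately per campaign, cut at about 16% in these data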;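 also: 0% = DMSO wells and 100% = 60 µM geldanamycin wells; inhibitors lower the luminescence because luciferase stays unfolded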
* marks the source's active call; other numbers are inactive results; ? = inconclusive; . = no result given.

SMILES	HSF1 activator	TWEAK-Fn14 inh	TROY NFkB inh	EBV LMP1 NFkB	HSF1 inhib	HSP90 refold inh
C=Cc1ccc(Cn2c(C)c(C(=O)NCc3ccc(C#N)cc3)sc2=O)cc1	.	16.3	28.3	.	.	.
Cc1cc(C)c2[nH]c(=O)c(CN(Cc3ccco3)C(=S)NCC3CCCO3)cc2c1 (stereo not given)	70.3*	13.9	14.6	1.1	41.1	4.5
CC1=C(C(=O)OCc2ccc3c(c2)OCO3)C(c2ccc(O)c([N+](=O)[O-])c2)NC(=O)N1 (stereo not given)	-32.3	71.0*	43.7	11.8	-29.0	0.4
Cc1ccc(SSc2cc(C)ccc2N)c(N)c1	-12.1	58.1*	42.7	-45.6	-10.5	.
COc1ccccc1NC(=O)c1nc(S(=O)(=O)Cc2ccccc2)ncc1Cl	-87.6	74.3*	72.0*	0.6	-87.1*	-3.2
Oc1ccc(/C=N/NC(=S)NC2CC3CCC2C3)cc1 (stereo not given)	26.8	-6.1	-77.5	-15.2	34.3	1.0
O=S1(=O)N[C@@H](Cc2ccccc2)COc2ccc(Cl)cc21	.	-28.0	-5.9	-2.4	.	.
CCOC(=O)C1=C[C@@H](C2CCCC2)N(S(=O)(=O)c2ccc([N+](=O)[O-])cc2)[C@H]1c1ccccc1	.	28.2	7.7	.	.	.
CCCCn1c(N)c(N(CCOC)C(=O)CCS(=O)(=O)c2ccc(C)cc2)c(=O)[nH]c1=O	.	-10.4	-3.6	-0.4	.	.
CN1CCN(C(c2ccc(Cl)cc2)c2cc(Cl)c3cccnc3c2O)CC1 (stereo not given)	79.2*	28.1	-4.3	-9.4	82.5	10.6
Cn1nnnc1Sc1ncnc2scc(-c3ccc[nH]3)c12	.	70.5*	-1.3	-9.7	.	.
CN1/C(=C/C=C/c2n(C)c3cc([N+](=O)[O-])c([N+](=O)[O-])cc3[n+]2C)C(C)(C)c2ccccc21	.	9.9	22.9	19.4	.	.
COc1cccc(CNc2ccc3c(c2)CCC3)c1	-23.5	51.4*	43.9	-6.4	-0.9	5.8
COCCn1nnnc1C(c1ccccc1OC)N1CCc2ccccc2C1 (stereo not given)	94.9*	-11.8	15.4	-11.2	50.5	3.2
Cn1c(=O)c2[nH]c(C=Cc3ccc4c(c3)OCO4)nc2n(C)c1=O	.	18.8	0.8	-1.3	.	.
COCOCCn1cc(CN2CCS(=O)(=O)N(Cc3ccc(-c4ccc(OC)cc4)cc3)C(C)C2=O)nn1 (stereo not given)	.	3.4	-2.0	-2.0	.	.
O=C(c1ccc2oc(CCc3ccccc3)nc2c1)N1CCC(O)CC1	-24.3	48.6	57.5*	-9.3	-19.7	8.4
COc1ccc(CCNc2ccc(S(N)(=O)=O)cn2)cc1	-18.0	-14.1	-7.2	9.4	-3.3	-0.3
Fc1cccc(Cc2c(-c3ccc(Cl)cc3)nc3ccc(Br)cn23)c1	.	3.4	-2.0	.	.	.
Cc1cccc(OCC(=O)N/N=C/C=C/c2ccco2)c1	17.3	9.8	-2.7	-9.1	21.2	11.9
Cc1ccc(S(=O)(=O)N2CCC(C(=O)N[C@@H](Cc3ccccc3)C(=O)O)CC2)cc1	-80.7	-2.2	0.9	4.8	-78.0*	-3.8
O=C(c1ccccn1)c1ccc2ccccc2n1	59.4*	-3.9	-1.4	.	33.6	2.4
COC(=O)c1c(C)[nH]c(C(=O)/C=C/c2ccccc2F)c1C	65.5*	51.2*	60.5*	-24.7	26.9	-6.3
CCCS(=O)(=O)NC(=O)C1(C)CCCN(C(=O)c2ccc(OC)cc2)C1 (stereo not given)	.	2.8	-4.7	.	.	.
CC(=O)c1nn(-c2cccc(Br)c2)cc1C(=O)c1ccccc1	12.2	13.5	0.5	-15.1	-5.7	-7.0
SMILES	HSF1 activator	TWEAK-Fn14 inh	TROY NFkB inh	EBV LMP1 NFkB	HSF1 inhib	HSP90 refold inh
CC1(C(=O)N2CCCCC2)CCN1C(=O)c1ccccc1CCc1ccccc1 (stereo not given)	.	-31.9	2.7	.	.	.
COc1ccc(N(CC(=O)NCCSCc2ccccc2C)S(=O)(=O)c2ccccc2)cc1	5.5	26.7	76.4*	-0.3	6.2	5.3
Cc1ccc(C)c(S(=O)(=O)c2c(N)n(/N=C/c3ccco3)c3nc4ccccc4nc23)c1	52.0*	44.4	4.9	4.6	25.2	0.8
COc1ccccc1-c1csc(C(O)c2ccc(F)c(F)c2)n1 (stereo not given)	.	-24.1	-22.4	.	.	.
COc1cc(OC)cc(-c2nnc(Sc3ccc(C=O)cc3[N+](=O)[O-])o2)c1	141.8*	.	.	.	88.4	2.8
CCC(C)Nc1nc(CN2CCOCC2)nc2sc3c(c12)CCC3 (stereo not given)	0.6	74.6*	.	5.4	-5.2	3.1
CC(C)(C)n1nnnc1C(c1ccccc1)N1CCN(c2ncc(C(F)(F)F)cc2Cl)CC1 (stereo not given)	.	4.6	25.8	.	.	.
O=C1/C(=C\c2ccccc2)CCC/C1=C/c1ccccc1	.	13.4	-14.6	-25.6	.	.
CCS(=O)(=O)c1ncc(Cl)c(C(=O)Nc2ccc(S(=O)(=O)N3CCC(C)CC3)cc2)n1	-84.5	95.4*	85.0*	7.9	-84.7*	3.1
Cc1ccc(C(=O)/C=C/c2cn(CN3CCN(C)CC3)c3ccccc23)cc1	59.7*	8.6	-37.0	-26.5	25.5	5.4
O=C(NNC(=O)c1cc(S(=O)(=O)N2CCOCC2)ccc1Cl)c1ccc(F)cc1	.	5.2	6.2	0.3	.	.
C=CCn1c(O)c(N=NC(=S)Nc2ccccc2F)c2ccccc21	21.1	-50.6	-2.5	60.2*	11.1	0.3
NCCCC(=O)O	-75.8	-13.6	-5.8	-6.4	-70.4*	0.9
CC1CCN(S(=O)(=O)c2ccc(NC(=O)c3ccncc3)cc2)CC1	-2.7	1.8	20.2	8.4	0.0	0.8
Cc1ccc(F)c(S(=O)(=O)NC(=O)C2(C)CCN2C(=O)c2ccc(C(F)(F)F)nc2C)c1 (stereo not given)	.	-12.5	-6.1	.	.	.
Cc1ccc(NC(=O)C2(C)CCN2C(=O)C2CCCCC2)cc1C (stereo not given)	.	3.2	10.1	.	.	.
COc1ccc(S(=O)(=O)N2CCOCC2)cc1NC(=O)COC(=O)CCS(=O)(=O)c1ccc(C)cc1	.	6.7	1.5	67.8*	.	.
Cc1c(NC(=O)c2cc3c(s2)-c2ccccc2OC3)cccc1[N+](=O)[O-]	25.5	62.0*	44.1	4.6	14.9	-0.8
CCCCN1C(=O)C(CC(=O)NC2CCCC2)CC(C(=O)N(C(C)C)C(C)C)=C1C (stereo not given)	.	-17.2	11.2	2.6	.	.
CC(C)CC(=O)NCCNC(=O)c1cc(OCC(F)(F)F)ccc1OCC(F)(F)F	-3.7	75.6*	.	6.1	-5.2	5.3
COc1ccc(CC(=O)NCc2ccccc2F)cc1S(=O)(=O)N1CCOCC1	.	-5.2	1.0	-12.4	.	.
O=C(C1CCCN1S(=O)(=O)c1cccc2nsnc12)N1CCCCC1 (stereo not given)	1.4	15.2	4.1	-0.4	2.9	2.9
CCCc1cc(C(=O)Nc2nccs2)cs1	86.3*	23.6	-69.5	-14.9	52.7	5.3
